# Bioassay records from PubChem BioAssay.
# Sampled rows, rich in hits. Any-hit rate of the full collection: about 9.3%.
# NADH coupling – inhibitors of enzymes used to reach an NAD/NADH endpoint | coupled PK/LDH NADH assays, four targets | 0.02% of 65,000 active | IC50, µM (series often up to 10 µM), for inactives: at the highest dose inhibition;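 active means single-dose screening hits from any of four coupled enzyme assays that gave an IC50 when retested across doses; inconclusive means no clear call, values can overlap the other calls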;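 further: the DPM-DC format reads NADH fluorescence rather than 340 nm absorbance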
# Abs 340nm – compounds absorbing at 340 nm | compound absorbance at 340 nm, fold over control | fold change at 10 µM | 65,000 tested, under 10 active | AID 708;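 active means at 10 µM dose, initial 340 nm absorbance at least 2 fold that of control wells; inactive means change under 2 fold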;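 further: initial absorbance extrapolated from kinetic A340 decline of NADH oxidation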
# Autofluor 339 – intrinsic fluorescence of library compounds, ex339/em460 – biochemical, MLSMR library, data from DPM-DC assay, artefact control, profiling panel | compound autofluorescence, ex339/em460 nm, NADH buffer; active compounds read high; 1 = no-compound wells, NADH background | fluorescence fold increase at 10 µM | 5.5% of 65,000 active | AID 709;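 active means at 10 µM, mean starting fluorescence two-fold or more over control wells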;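 further: signal is the first read of a kinetic run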
# M1 agonist – agonists of M1 muscarinic receptor. AID 626. 3% of 64,000 active. B-score at 10 µM. CHO-M1 cells, Fluo-4 calcium fluorescence, agonist mode; active compounds read high;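 active means fluorescence rise, raw or as B-score row- and column-corrected plate score, outside the 99.7% band of its plate's samples, either direction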
# Htt clearance – compounds clearing mutant huntingtin protein; HeLa Exon1htt(103Q)mCFP, aggregate imaging; zero = plate's median compound well; inhibition, % at 1.5 µM; 0.42% of 47,000 active; AID 853;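 active means inhibition of aggregate fluorescence above about 70%, also judged a hit by eye on the cell image, limit read from the data, passing the limit was not always enough; inconclusive means no rule stated for this call; inactive means not judged a hit on image review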;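 further: cells exposed to compound for three days before fixation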
# M1 antagonist – blocks the rat M1 muscarinic receptor response to acetylcholine. 3.4% of 64,000 active. CHO-M1 cells, Fluo-4 calcium, ACh EC80 antagonist mode; active compounds read low. B-score at 10 µM;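 active means calcium fluorescence response, raw or row-and-column corrected B-score, differing from the plate sample mean either way at a set confidence level, mostly lower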
# Target sequence (P08482 whole entry, looked up): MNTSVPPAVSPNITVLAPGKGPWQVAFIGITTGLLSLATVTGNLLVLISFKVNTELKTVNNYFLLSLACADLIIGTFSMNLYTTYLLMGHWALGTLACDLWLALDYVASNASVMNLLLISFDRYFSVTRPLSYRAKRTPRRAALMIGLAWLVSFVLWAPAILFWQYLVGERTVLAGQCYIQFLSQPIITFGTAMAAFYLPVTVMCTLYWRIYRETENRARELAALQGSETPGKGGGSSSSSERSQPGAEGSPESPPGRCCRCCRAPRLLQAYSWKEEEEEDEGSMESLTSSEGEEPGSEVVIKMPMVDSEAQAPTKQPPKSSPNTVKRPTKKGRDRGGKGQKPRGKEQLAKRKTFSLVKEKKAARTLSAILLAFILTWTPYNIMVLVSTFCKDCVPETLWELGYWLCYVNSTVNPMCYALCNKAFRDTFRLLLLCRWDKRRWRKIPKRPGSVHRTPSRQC
# * marks the source's active call; other numbers are inactive results; u = inconclusive; x = not tested or not shown.
SMILES,NADH coupling,Abs 340nm,Autofluor 339,M1 agonist,Htt clearance,M1 antagonist
Cc1ccc(C(=O)C2CCN(CC(=O)Nc3nc(C)cs3)CC2)cc1,x,x,x,x,-30,x
Cn1ncc2c(Nc3ccc(-c4ccccc4)cc3)ncnc21,16%,1.1,3.1*,-0.34,x,0.31
Cn1c(C(=O)N2CCN(C(=O)c3ccco3)CC2)cc2c(=O)n3ccccc3nc21,3%,1,3.4*,0.24,1,-0.34
N#Cc1nc(-c2cccs2)oc1N1CCOCC1,3%,1.1,2.3*,0.081,x,-0.17
Cc1ccc2nc(NC(=O)c3ccc(Cl)s3)sc2c1,3%,1.1,2.1*,0.0091,-42,0.14
CCOc1cc2[nH]c(=O)n(Cc3cccc(OC)c3)c(=O)c2cc1OCC,4%,1,2*,-0.069,-2,0.037
CCN(CC)c1ncnc2sc(C(=O)N3CCN(c4ccccc4)CC3)c(C)c12,4%,1,1.1,-0.13,x,1.5
Cc1cccc(N(C)S(=O)(=O)c2ccc3[nH]cc(C(=O)N4CCOCC4)c(=O)c3c2)c1,6%,1.1,2*,1.3,-3,0.069
Cc1ccc2cc(C)c3nnc(SCC(=O)Nc4nc5c(s4)CCCC5)n3c2c1,x,x,x,x,11,x
N#CCc1nnc2n1-c1ccccc1CCC2,1%,1,1.1,-0.029,x,-0.17
O=C(Nc1cccc(C(F)(F)F)c1)C12CC3CC(CC(C3)C1)C2,x,x,x,x,40,x
CC(=O)Oc1cc(OC(C)=O)c2c(C)cc(=O)oc2c1,0%,1.1,2.2*,-0.34,3,-0.38
CC(C)CNS(=O)(=O)c1ccc(CCC(=O)Nc2ccc3c(c2)OCCO3)cc1,x,x,x,x,-46,x
CCOC(=O)C1CCN(C(=O)c2cn(CCOC)c(=O)c3c2c2ccccc2n3C)CC1,7%,1.1,4.9*,0.55,29,-0.36
COc1cc2c(cc1OC)C(C(=O)N1CCN(c3ccccc3)CC1)C(c1cccs1)N(C)C2=O (configuration not stated),x,x,x,x,-42,x
CCOC(=O)c1cc(=O)n2[nH]c(-c3ccc(C)cc3)cc2n1,13%,1,3.9*,-0.32,32,0.35
Cc1c(NC(=O)c2ccco2)cccc1-c1nc2cccnc2s1,5%,1.1,1.2,2.2,x,0.62
CCC(=O)N/C(N)=N/c1nc(C)c2cc(OC)ccc2n1,1%,1,2.1*,-0.51,9,-0.0017
Cc1cc(=O)[nH]c2c(C)c(N)ccc12,12%,1.1,3.9*,-0.34,16,-0.31
N#CCCN1CCN(S(=O)(=O)c2ccc(S(=O)(=O)N3CCOCC3)cc2)CC1,0%,1,1.1,-0.21,x,0.31
CCOC(=O)NC(Nc1ccc(S(N)(=O)=O)cc1)(C(=O)OCC)C(F)(F)F (configuration not stated),4%,1,1.1,-0.07,-24,0.59
COc1cccc2c1OC1(C)CC2/C(=C(\C)O)C(=O)N1 (configuration not stated),4%,1,1.1,x,-48,x
O=C(Oc1ccc2c3c(c(=O)oc2c1)CCCC3)c1ccco1,4%,1,2.2*,-0.045,-103,-0.32
CN(C)c1nc(OCCNC(=O)Nc2ccccc2)nc(N2CCOCC2)n1,x,x,x,x,-31,x
CCc1cccc(C)c1NC(=O)C1=C(C(=O)O)CCCC1,5%,1,1.1,-0.87,-18,0.023
SMILES,NADH coupling,Abs 340nm,Autofluor 339,M1 agonist,Htt clearance,M1 antagonist
COc1nc(N2CCCC2)nc(-n2cc(-c3ccccc3)nn2)n1,4%,0.99,1.1,0.7,x,0.22
O=S(=O)(c1ccccc1)N1CCC(N2CCN(c3ccccc3)CC2)CC1,1%,1,1.1,-0.61,x,0.86
COC(=O)c1sc2nc(N3CCCCC3)c3c(c2c1N)CC(C)(C)N(C)C3,1%,1.1,2.3*,1.2,x,-1.8
CC1(C)Cc2c(C#N)c(SCCC#N)nc(N3CCOCC3)c2CS1,1%,1,1,0.14,x,1.6
CSc1nncc(-c2ccc(F)c(F)c2)n1,4%,1.1,1.1,0.22,62,0.56
Cc1cc(C)nc(NC(=O)CSc2nc3ccccc3o2)n1,x,x,x,x,-47,x
COc1nc(-c2ccccc2)ccc1-c1noc(-c2ccccc2F)n1,6%,1.1,3.9*,0.36,2,-0.88
COc1ccc2cc3cc(C(=O)Nc4ccc5c(c4)OCCO5)oc3nc2c1,7%,1.1,2.1*,-1.1,35,-0.095
Cc1ccccc1NC(=O)NCCCN1CCN(C2CCCCC2)CC1,3%,0.98,1,-0.27,51,0.022
CCOC(=O)N1CCN(C(=O)CCc2c(C)nc3c(c(C)nn3-c3ccc(C)c(C)c3)c2C)CC1,11%,0.98,2.6*,-0.41,x,-0.52
COc1cc(SC)ccc1C(=O)N1CCCCCC1,3%,1,1.1,x,x,x
O=C1CN(C(=O)COC(=O)CCC(=O)c2ccc3c(c2)OCCO3)c2ccccc2N1,5%,1,1.2,1.5,21,0.052
Cc1c(NC(=O)Cn2nc(C(=O)O)c3ccccc3c2=O)c(=O)n(-c2ccccc2)n1C,3%,0.99,1.1,0.41,-6,1*
Cc1ccc2ncc(NC(=O)c3ccc(F)cc3)c(=O)n2c1,x,x,x,x,-55,x
COc1ccccc1-c1cc(C(=O)Nc2ccccc2SC)no1,15%,1,2.8*,1.7,x,-0.046
COc1ccc(-c2cc(C(F)(F)F)n3nc(C(=O)N4CCCC4)cc3n2)cc1,8%,1.1,2.2*,-0.72,x,1.8*
O=C(NC1CCCCC1)c1cnn2c(C(F)(F)F)cc(-c3ccco3)nc12,12%,1.1,2.5*,1.1,x,-1.4
Cc1nc(N2CCN(Cc3ccccc3)CC2)c(C#N)c2c1COC(C)(C)C2,8%,0.9,1.2,0.83,x,-0.96
Cc1cc(C)nc(Sc2c(C)nn(-c3ccccc3)c2C)n1,3%,1,1,0.38,x,-1.8
O=c1c2ccccc2nc2n1CCC2,u,1,1.1,0.0055,x,-0.096
CCN(CC)c1ccc2c(Cl)c(Br)c(=O)oc2c1,1%,1,1.5,38*,x,0.46
CC(=O)Nc1sc2c(c1CN1CCN(c3ccccn3)CC1)CCCC2,2%,0.97,1,-0.3,x,-0.53
Cc1cccc(N2C(N)=C(C#N)C(C#N)(C#N)C2c2ccccc2)c1 (configuration not stated),12%,1,2.7*,-0.4,21,-0.65
Cc1cccn2c(=O)c3cc(C(=O)N4CCN(C(=O)c5ccco5)CC4)n(C)c3nc12,4%,1.1,5*,0.27,x,0.25
CCNc1ccc(Br)cc(C(=O)/C=C/c2ccc(Cl)cc2Cl)c1=O,x,x,x,x,-15,x
COc1cc(OC)cc(C(=O)Nc2ccc(-c3nc4ccccc4o3)cc2)c1,1%,1.1,2.2*,0.61,20,1.1
O=C(COC(=O)COc1ccc(Nc2ccccc2)cc1)NCc1ccco1,6%,0.98,1,-1.3,x,-0.79
